Drawing on the supplement of paper PMC10849652, this text covers log2 fold change for 8 targets.

Of roughly 8,800 targets only a part is listed; those with a hit were picked by preference. About 0.5% of all pairs of compound and target were hits. Values without a mark were called inactive.

Chain of UniProt Q10471 (Q10471 whole entry, looked up): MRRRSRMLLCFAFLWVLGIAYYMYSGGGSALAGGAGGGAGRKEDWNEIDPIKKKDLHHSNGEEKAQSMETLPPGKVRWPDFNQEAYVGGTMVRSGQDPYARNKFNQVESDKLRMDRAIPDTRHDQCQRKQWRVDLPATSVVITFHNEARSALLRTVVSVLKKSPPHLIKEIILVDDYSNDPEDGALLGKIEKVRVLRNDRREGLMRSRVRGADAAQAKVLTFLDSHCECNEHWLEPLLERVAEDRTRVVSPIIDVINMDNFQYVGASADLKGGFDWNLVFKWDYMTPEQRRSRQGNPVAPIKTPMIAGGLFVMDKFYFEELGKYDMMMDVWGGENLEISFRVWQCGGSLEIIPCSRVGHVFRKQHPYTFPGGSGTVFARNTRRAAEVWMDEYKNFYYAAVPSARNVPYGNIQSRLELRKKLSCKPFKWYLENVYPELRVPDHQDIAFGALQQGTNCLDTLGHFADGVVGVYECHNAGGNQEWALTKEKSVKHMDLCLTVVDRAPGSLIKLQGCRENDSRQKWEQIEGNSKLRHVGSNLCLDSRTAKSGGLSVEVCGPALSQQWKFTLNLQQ
Chain of UniProt P49356 (P49356 whole entry, looked up): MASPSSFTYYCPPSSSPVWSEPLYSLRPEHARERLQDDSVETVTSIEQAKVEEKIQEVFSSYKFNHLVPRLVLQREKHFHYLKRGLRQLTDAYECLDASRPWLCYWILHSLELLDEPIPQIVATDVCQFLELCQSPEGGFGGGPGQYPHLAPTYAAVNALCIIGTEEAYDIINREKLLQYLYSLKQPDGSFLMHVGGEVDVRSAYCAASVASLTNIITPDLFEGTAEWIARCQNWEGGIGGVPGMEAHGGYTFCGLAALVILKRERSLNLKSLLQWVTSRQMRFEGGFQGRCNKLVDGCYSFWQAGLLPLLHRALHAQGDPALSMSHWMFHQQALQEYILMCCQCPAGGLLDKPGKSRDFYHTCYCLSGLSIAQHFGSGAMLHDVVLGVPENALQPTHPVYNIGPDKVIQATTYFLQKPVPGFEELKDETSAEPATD
Chain of UniProt P85037 (P85037 whole entry, looked up): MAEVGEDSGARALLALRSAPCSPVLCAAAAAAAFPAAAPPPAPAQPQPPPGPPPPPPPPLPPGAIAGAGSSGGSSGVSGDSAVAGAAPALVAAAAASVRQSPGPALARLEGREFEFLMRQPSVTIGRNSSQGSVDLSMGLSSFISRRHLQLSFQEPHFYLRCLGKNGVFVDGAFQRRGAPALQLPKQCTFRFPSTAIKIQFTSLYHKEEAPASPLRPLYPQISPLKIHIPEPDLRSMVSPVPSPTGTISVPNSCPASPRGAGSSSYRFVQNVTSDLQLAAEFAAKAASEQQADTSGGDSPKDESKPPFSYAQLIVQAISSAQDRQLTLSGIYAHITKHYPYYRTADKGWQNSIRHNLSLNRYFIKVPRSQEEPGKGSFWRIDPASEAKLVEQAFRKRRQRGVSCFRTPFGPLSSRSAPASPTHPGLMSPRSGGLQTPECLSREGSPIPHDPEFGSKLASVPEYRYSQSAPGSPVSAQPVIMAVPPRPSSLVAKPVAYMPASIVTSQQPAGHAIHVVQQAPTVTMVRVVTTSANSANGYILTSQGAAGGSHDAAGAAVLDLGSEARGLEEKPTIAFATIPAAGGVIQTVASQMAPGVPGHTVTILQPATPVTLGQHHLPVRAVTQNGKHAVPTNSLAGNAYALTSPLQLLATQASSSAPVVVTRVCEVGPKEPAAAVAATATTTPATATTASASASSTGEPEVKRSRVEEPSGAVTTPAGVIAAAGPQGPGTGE
Chain of UniProt Q8TB52 (Q8TB52 whole entry, looked up): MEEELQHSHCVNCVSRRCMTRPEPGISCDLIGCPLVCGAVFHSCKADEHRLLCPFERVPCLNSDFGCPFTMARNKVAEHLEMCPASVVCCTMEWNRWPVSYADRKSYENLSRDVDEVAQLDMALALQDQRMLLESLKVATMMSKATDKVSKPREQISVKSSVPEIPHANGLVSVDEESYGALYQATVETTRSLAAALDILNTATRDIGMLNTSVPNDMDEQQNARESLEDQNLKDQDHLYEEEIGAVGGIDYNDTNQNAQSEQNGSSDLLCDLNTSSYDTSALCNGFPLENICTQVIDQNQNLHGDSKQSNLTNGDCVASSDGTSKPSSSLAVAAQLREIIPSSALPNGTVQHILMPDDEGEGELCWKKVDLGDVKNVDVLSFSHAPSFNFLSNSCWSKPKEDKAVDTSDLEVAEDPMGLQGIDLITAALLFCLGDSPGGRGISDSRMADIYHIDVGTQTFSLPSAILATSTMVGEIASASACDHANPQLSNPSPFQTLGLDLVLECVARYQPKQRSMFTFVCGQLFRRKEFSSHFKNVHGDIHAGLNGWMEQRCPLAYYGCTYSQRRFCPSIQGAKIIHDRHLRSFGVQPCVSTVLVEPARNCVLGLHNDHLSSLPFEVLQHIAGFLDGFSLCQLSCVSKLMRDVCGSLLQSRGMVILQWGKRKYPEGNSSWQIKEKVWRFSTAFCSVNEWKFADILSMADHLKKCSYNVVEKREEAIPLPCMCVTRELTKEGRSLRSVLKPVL
Chain of UniProt Q8TEQ6 (Q8TEQ6 whole entry, looked up): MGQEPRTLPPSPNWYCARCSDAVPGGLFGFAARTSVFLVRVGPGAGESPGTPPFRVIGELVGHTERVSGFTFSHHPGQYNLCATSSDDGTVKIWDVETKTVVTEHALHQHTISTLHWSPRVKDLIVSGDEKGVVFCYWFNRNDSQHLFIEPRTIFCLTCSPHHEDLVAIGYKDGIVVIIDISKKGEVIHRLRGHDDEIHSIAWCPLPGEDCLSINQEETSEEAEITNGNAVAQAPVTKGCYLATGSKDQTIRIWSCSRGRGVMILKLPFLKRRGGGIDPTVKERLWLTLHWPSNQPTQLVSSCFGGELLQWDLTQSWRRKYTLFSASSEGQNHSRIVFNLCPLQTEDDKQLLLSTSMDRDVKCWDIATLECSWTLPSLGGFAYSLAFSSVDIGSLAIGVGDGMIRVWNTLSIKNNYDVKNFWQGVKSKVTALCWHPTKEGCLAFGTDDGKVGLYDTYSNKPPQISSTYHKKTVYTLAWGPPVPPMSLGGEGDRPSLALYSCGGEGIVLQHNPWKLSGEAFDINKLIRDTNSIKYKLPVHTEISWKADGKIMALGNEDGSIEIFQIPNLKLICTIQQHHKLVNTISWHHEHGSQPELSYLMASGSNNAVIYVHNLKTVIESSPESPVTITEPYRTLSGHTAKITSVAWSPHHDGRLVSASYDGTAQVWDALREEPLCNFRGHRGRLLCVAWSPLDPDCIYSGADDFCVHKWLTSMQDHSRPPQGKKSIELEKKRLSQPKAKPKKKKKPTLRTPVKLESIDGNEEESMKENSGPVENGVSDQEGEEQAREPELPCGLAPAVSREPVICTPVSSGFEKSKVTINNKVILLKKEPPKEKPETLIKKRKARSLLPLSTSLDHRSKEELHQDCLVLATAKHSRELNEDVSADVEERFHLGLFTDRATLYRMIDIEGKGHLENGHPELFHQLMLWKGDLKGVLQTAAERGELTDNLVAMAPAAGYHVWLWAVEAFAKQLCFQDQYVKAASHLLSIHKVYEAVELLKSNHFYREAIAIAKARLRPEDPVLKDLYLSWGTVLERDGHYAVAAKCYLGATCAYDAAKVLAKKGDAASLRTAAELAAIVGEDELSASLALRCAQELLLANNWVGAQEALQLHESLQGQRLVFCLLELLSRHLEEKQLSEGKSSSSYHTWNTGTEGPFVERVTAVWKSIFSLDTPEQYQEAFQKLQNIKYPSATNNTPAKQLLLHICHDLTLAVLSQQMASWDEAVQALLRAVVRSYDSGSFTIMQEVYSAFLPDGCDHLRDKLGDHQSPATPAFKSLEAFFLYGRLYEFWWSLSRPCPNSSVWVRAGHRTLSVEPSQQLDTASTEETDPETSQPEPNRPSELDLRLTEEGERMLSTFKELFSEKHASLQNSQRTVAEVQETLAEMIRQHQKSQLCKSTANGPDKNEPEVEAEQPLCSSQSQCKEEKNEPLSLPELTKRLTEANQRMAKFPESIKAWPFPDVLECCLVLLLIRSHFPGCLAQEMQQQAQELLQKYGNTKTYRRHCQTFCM
Chain of UniProt Q9H410 (Q9H410 whole entry, looked up): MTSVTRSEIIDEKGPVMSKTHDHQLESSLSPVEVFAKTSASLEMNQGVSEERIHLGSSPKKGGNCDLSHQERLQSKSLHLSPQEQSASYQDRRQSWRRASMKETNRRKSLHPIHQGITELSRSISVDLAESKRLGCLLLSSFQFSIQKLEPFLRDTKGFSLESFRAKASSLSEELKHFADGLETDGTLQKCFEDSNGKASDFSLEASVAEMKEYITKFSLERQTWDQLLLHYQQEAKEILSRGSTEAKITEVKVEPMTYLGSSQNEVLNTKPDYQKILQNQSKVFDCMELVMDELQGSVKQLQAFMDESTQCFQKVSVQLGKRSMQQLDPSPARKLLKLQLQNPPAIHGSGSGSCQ
Chain of UniProt P62942 (P62942 whole entry, looked up): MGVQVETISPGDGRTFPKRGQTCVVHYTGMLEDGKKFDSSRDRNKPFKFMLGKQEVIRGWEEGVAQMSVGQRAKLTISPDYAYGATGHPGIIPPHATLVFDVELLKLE

Compound in the assay: c1cn2cc(-c3ccc4cn[nH]c4c3)nc(Nc3ccc(N4CCOCC4)cc3)c2n1 [entospletinib]
In words: log2 fold change, soluble protein after heating vs DMSO (PISA); higher = thermal stabilisation; K562 lysate, 10 uM; active = over 0.2 and 3.5 SD of the protein, either way, in both replicates (recomputed). The essentials: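 Values give the log-two fold change in thermal stability against solvent controls, from duplicates. Crude K562 extract at 1 mg/mL protein, made by dounce homogenisation in PBS pH 7.4 with 1 mM MgCl2, was treated with 10 μM compound for 30 min. After 3 min heating across 48°C-58°C, aliquots were pooled, adjusted to 0.5% NP-40 at 4°C and centrifuged at 21,000xg for 90 min. The supernatant was measured by TMTpro 16plex LC-MS/MS with channel sums equalised.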
Consider GAA (UniProt P10253), for which the log2 fold change is 0.068.
Regarding FOXK1 (UniProt P85037), the log2 fold change was 0.038.
Consider FKBP1A (UniProt P62942), for which the log2 fold change was 0.049.
For GEMIN5 (UniProt Q8TEQ6), the log2 fold change was 0.004.
Then FNTB (UniProt P49356), with -0.048.
Take DSN1 (UniProt Q9H410): the log2 fold change was -0.017.
Then FBXO30 (UniProt Q8TB52), with 0.013; and GALNT2 (UniProt Q10471), with -0.034.
